Among the data in PubChem BioAssay (NCI) are growth values, retold here.

The panel holds about 83,000 compounds, 20% with a hit somewhere; the sample as a whole holds those more often.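 Treatment: one concentration, 48 hours, 96-well format. Scoring: percent growth, with anything below 10 considered active.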 A number with no mark means an inactive call. Activity calls are given as the source filed them.

Some test systems named below: NCI-H23 lung; NCI-H226 lung; NCI-H322M lung; HOP-62 NSCLC; NCI-H522 lung; A549/ATCC NSCLC; 786-0 renal; COLO 205 colon; DU-145 prostate; K-562 leukemia; MALME-3M melanoma; MDA-MB-231 breast; RXF 393 renal; SF-268 CNS; SF-295 CNS; SF-539 CNS; UACC-257 melanoma; M14 melanoma; NCI-H460 lung; HOP-92 NSCLC.
What all share (test): NCI-60 one-dose screen, 48 h (100 = growth as untreated, 0 = no growth, -100 = all killed)
What all share (conditions): 10 µM unless noted

For the molecule `N#Cc1nc(-c2ccc(F)cc2)oc1S(=O)(=O)N1CCN(c2ccc(F)cc2)CC1`, the growth with NCI-H23 lung was 72.8%; in the experiment with NCI-H226 lung, 91.7%; in the experiment with NCI-H322M lung, 100%; in the experiment on HOP-62 NSCLC it was 109%; in the experiment on NCI-H522 lung it was 43.5%; with A549/ATCC NSCLC, 104%. Besides, the growth in the experiment with 786-0 renal was 100%; in the experiment on COLO 205 colon, 86.7%; in the experiment on DU-145 prostate, 102%; in the experiment on K-562 leukemia, 17.6%; in the experiment on MALME-3M melanoma it was 104%; in the experiment with MDA-MB-231 breast, 92%. The growth with RXF 393 renal is 95.3%; in the experiment with SF-268 CNS, 106%; in the experiment with SF-295 CNS, 106%; in the experiment on SF-539 CNS it was 101%; with UACC-257 melanoma it was 97.9%; in the experiment on M14 melanoma, 88.2%.
Regarding `COc1cc(/C=C2\CN(S(=O)(=O)c3ccc(C)cc3)C/C(=C\c3cc(CN4CCCCC4)c(O)c(OC)c3)C2=O)cc(CN2CCCCC2)c1O`, the growth in the experiment on NCI-H23 lung was -64% (active); with NCI-H226 lung, -52.5% (active); in the experiment on NCI-H322M lung it was -74.4% (active); in the experiment on NCI-H460 lung, -72.5% (active); in the experiment on HOP-92 NSCLC, -75.3% (active); with NCI-H522 lung, -58% (active). Further, the growth is -84.9% (active) in the experiment with A549/ATCC NSCLC; -65.4% (active) with 786-0 renal; -90.2% (active) in the experiment on COLO 205 colon; -88.1% (active) with DU-145 prostate; -24.2% (active) in the experiment with K-562 leukemia; -82.4% (active) in the experiment on MALME-3M melanoma. For the same molecule, the growth with MDA-MB-231 breast is -73.1% (active); with RXF 393 renal, -72.1% (active); in the experiment with SF-268 CNS it was -61.1% (active); with SF-295 CNS it was -74.7% (active); with SF-539 CNS it was -84.8% (active); in the experiment on UACC-257 melanoma, -89.6% (active). The growth in the experiment with M14 melanoma is -89% (active).
For `O[C@@H](c1cc(C(F)(F)F)nc2c(C(F)(F)F)cccc12)[C@H]1CCCCN1`, the growth in the experiment on NCI-H23 lung was 81.5%; in the experiment on NCI-H226 lung, 94.6%; with NCI-H322M lung, 71.5%; in the experiment on NCI-H460 lung, 35.6%; in the experiment on HOP-92 NSCLC it was 12.3%; in the experiment on NCI-H522 lung, 40%. The growth is 66% in the experiment with A549/ATCC NSCLC; 46.3% in the experiment on 786-0 renal; 67.9% in the experiment with COLO 205 colon; 65.8% in the experiment with DU-145 prostate; 15.8% with K-562 leukemia; 99% in the experiment with MALME-3M melanoma. Also, the growth is 14.5% in the experiment on MDA-MB-231 breast; 55.2% in the experiment on RXF 393 renal; 54.7% in the experiment with SF-268 CNS; 95.7% with SF-295 CNS; 85.6% in the experiment on SF-539 CNS; 65.5% with UACC-257 melanoma. Moreover, the growth in the experiment on M14 melanoma was 71.6%.
As for `Cc1ccc(O)c(NC(=O)c2ccc(CNc3ccnc(C(F)(F)F)c3)cc2)c1`, the growth in the experiment with NCI-H23 lung is 81.1%; in the experiment on NCI-H226 lung it was 74%; in the experiment on NCI-H322M lung, 65.3%; with NCI-H460 lung, 18.8%; in the experiment on NCI-H522 lung it was 67.6%; in the experiment with A549/ATCC NSCLC, 53%. The growth is 48.8% in the experiment on 786-0 renal; 152% in the experiment with COLO 205 colon; 107% in the experiment on DU-145 prostate; 24.2% in the experiment on K-562 leukemia; 59.9% in the experiment with MALME-3M melanoma; 48.9% in the experiment with MDA-MB-231 breast. Besides, the growth is 92% with RXF 393 renal; 79.9% in the experiment on SF-268 CNS; 17.2% in the experiment with SF-295 CNS; 35.1% with SF-539 CNS; 71.3% in the experiment with UACC-257 melanoma; 49.2% in the experiment on M14 melanoma.
Regarding `CC(=O)c1cc(-c2ccccc2N)n(-c2ccc3c(c2)OCO3)c1C`, the growth in the experiment with NCI-H23 lung is 43.4%; in the experiment with NCI-H226 lung it was -0.426% (active); in the experiment on NCI-H322M lung, 31.6%; with NCI-H460 lung, 2.71% (active); with HOP-92 NSCLC, 38.8%; in the experiment on NCI-H522 lung, 18.4%. The growth in the experiment with A549/ATCC NSCLC was 19.5%; in the experiment with 786-0 renal, 23.9%; in the experiment on COLO 205 colon, -18.6% (active); in the experiment on DU-145 prostate, 9.47% (active); in the experiment with K-562 leukemia it was 5.63% (active); with MALME-3M melanoma it was 48.7%. For the same molecule, the growth is 21.3% with MDA-MB-231 breast; 39.7% with RXF 393 renal; 31.5% with SF-268 CNS; -10% (active) in the experiment on SF-295 CNS; -0.915% (active) in the experiment on SF-539 CNS; 76.6% with UACC-257 melanoma. Moreover, the growth in the experiment on M14 melanoma is 10%.
As for `COc1cc(/C=C2\C(=O)N(c3c(Cl)cccc3Cl)c3ccccc32)cc(OC)c1OCCCCCCn1c2ccccc2c(=O)c2ccccc21`, the growth in the experiment on NCI-H23 lung was 103%; in the experiment on NCI-H226 lung, 95.4%; with NCI-H322M lung, 95.7%; in the experiment on NCI-H460 lung it was 110%; in the experiment with HOP-92 NSCLC it was 95.9%; in the experiment on NCI-H522 lung it was 87.3%. For the same molecule, the growth in the experiment with A549/ATCC NSCLC is 109%; in the experiment on 786-0 renal it was 95.5%; with COLO 205 colon, 107%; in the experiment on DU-145 prostate, 104%; in the experiment on K-562 leukemia, 98.8%; in the experiment on MALME-3M melanoma, 106%. The growth in the experiment on MDA-MB-231 breast was 100%; in the experiment with RXF 393 renal, 106%; with SF-268 CNS, 87.6%; in the experiment with SF-295 CNS, 99%; in the experiment on SF-539 CNS it was 93.8%; with UACC-257 melanoma, 111%. In addition, in the experiment on M14 melanoma, the growth was 93.8%.
As for `O=C(CN1CCN(c2cc3c(cc2F)c(=O)c(C(=O)O)cn3C2CC2)CC1)N/N=C/c1ccncc1`, the growth in the experiment on NCI-H23 lung is 102%; in the experiment with NCI-H226 lung it was 100%; in the experiment with NCI-H322M lung it was 96.3%; with NCI-H460 lung it was 106%; in the experiment with NCI-H522 lung, 96.5%; in the experiment with A549/ATCC NSCLC it was 86.8%. Moreover, the growth was 90.8% in the experiment with 786-0 renal; 108% in the experiment with COLO 205 colon; 106% with DU-145 prostate; 91.7% in the experiment on K-562 leukemia; 103% with MALME-3M melanoma; 98.4% in the experiment on MDA-MB-231 breast. In addition, the growth in the experiment on RXF 393 renal is 110%; with SF-268 CNS, 92.8%; in the experiment on SF-295 CNS, 96.6%; in the experiment with SF-539 CNS it was 95.6%; with UACC-257 melanoma it was 87.9%; in the experiment with M14 melanoma, 96.1%.
On to `COc1cc(C2=NN(C(C)=O)C(c3ccc(N(C)C)cc3)C2)cc(OC)c1OC` (centres undefined), for which the growth is 88.8% in the experiment on NCI-H23 lung; 97.8% with NCI-H226 lung; 82.7% with NCI-H322M lung; 107% with NCI-H460 lung; 79.7% in the experiment with HOP-92 NSCLC; 72.4% in the experiment with NCI-H522 lung. Further, the growth with A549/ATCC NSCLC is 90.6%; in the experiment with 786-0 renal, 79.7%; with COLO 205 colon it was 108%; in the experiment with DU-145 prostate, 103%; with K-562 leukemia, 81.7%; with MALME-3M melanoma, 87.3%. Further, the growth in the experiment on MDA-MB-231 breast is 74.1%; with RXF 393 renal it was 103%; with SF-268 CNS, 105%; in the experiment on SF-295 CNS, 95.1%; in the experiment with SF-539 CNS it was 91.5%; with UACC-257 melanoma, 76.7%. The growth in the experiment with M14 melanoma was 95%.
